# Source: ChEMBL document CHEMBL4513216, “Probing the Open Global Health Chemical Diversity Library for Multistage-Active Starting Points for Next-Generation Antimalarials” (ACS Infect Dis, 2020)
# Hit rate of the full screen: of about 68,000 compounds, about 2,700 (4%) showed an effect of 50% or more. The entries come from a sample that favours strong results as a whole.
# Test system: Plasmodium berghei
# Assay: Screen against P. berghei liver stage (PbLuc), transformed with Luciferase, at 2uM
# Type: functional, HepG2
# Conditions: tested at 2 uM
row,SMILES,INHIBITION
1,Cc1ccc(CN2C(=O)CCC23CCC(NC2CCOC2)CC3)cc1 (centres undefined),29.85%
2,Cc1cccc(CN2C[C@@H]3CN(C4CCOCC4)C[C@@H]3C2=O)c1,6.22%
3,O=C(C1CCCC1)N1C[C@@H]2CCN(c3cccnc3)C[C@@H]2C1,-3.25%
4,Cc1ncsc1C(=O)N1CCN(CCC(C)C)CC1,71.95%
5,CC(CO)NC(=O)Nc1ccc(COC2CCCC2)cc1 (centres undefined),31.97%
6,O=C(C1CC1)N1CCC[C@]2(C[C@@H](OCc3ccncc3)CO2)C1,2.4%
7,CCN1CCO[C@@H]2CN(C(=O)NCc3ccccc3)CC[C@@H]2C1,0.15%
8,CN(C)CCNC(=O)c1ccc(OC2CCN(C(=O)CO)CC2)c(Cl)c1,14.63%
9,Cc1ccc(CN2CC3(CCN(C(=O)C4CC4)CC3)CC2C(=O)O)o1 (centres undefined),15.46%
10,Cc1cnc2c(c1NCc1ccc(F)cc1)c(=O)n(C)c(=O)n2C,-5.61%
11,CO[C@@H]1CCN(S(=O)(=O)c2cn(C)cn2)[C@H]1Cc1ccccc1,4.38%
12,CCOc1ccc(Cl)cc1C1CCCN1 (centres undefined),-27.75%
13,CN1CCC(C(=O)N2CCCN(c3cccnn3)CC2)C1 (centres undefined),45.48%
14,Cc1ccc(OCC(=O)NS(=O)(=O)c2c(C)noc2C)cc1C,57.33%
15,CCN1CCN(CC(O)c2ccc(Br)cc2)CC1 (centres undefined),63.46%
16,CC(C)c1nc(CN(C)C(=O)c2ccc(CN3CCCCC3)cc2)cs1,0.31%
17,CCN(Cc1ccncc1)C(=O)C1COc2c(cccc2OC)C1 (centres undefined),57.75%
18,Cc1nc(CC(C)C)sc1C(=O)N1CCC1,11.18%
19,CCN(CC)C1(Cc2cc(CC(C)C)on2)COC1,32.59%
20,N#Cc1ccc(SCCCO)c(F)c1,-22.89%
21,CCn1c(N)nc2cc(C(=O)N3CCCN(C)CC3)cnc21,63.1%
22,CCOC(C)c1noc(CN(C)C(=O)c2cc3ccccn3c2)n1 (centres undefined),52.08%

row,SMILES,INHIBITION
1,CSCc1noc(CN2CCC3(CC2)CC(=O)N(CC(C)C)C3)n1,10.61%
2,Nc1ncc(-c2csc(NC(=O)C[C@H]3COCCN3)n2)cn1,62.99%
3,CN1CC2(CCN(C(=O)COc3ccc(Cl)cc3Cl)CC2)OC1=O,16.37%
4,Cn1c(CCCNC(=O)Nc2cn[nH]c2)nc2ccccc21,29.13%
5,Cc1ccnc(NC(=O)C2CCCO2)c1 (centres undefined),23.39%
6,N#CC1(NC(=O)CNCCn2cccn2)CCCCC1,-45.11%
7,Cc1cc(C)c(OCC(=O)NS(=O)(=O)c2c(C)noc2C)c(C)c1,5.72%
8,CC1CCCCN1C(=O)COc1nc(C(C)(C)C)no1 (centres undefined),47.04%
9,CN(CC(=O)NCCC#N)C(c1ccccc1)c1ccccc1,21.71%
10,COCCN(CC(F)F)c1cc(C(F)(F)F)nc2ncnn12,25.81%
11,Cc1nc(CN2C(=O)COC3(CCN(CC4CC4)CC3)C2C)cs1 (centres undefined),35.26%
12,CCCc1[nH]n(C)c(=N)c1-c1ccc2c(c1)OCO2,5.92%
13,Cc1nnc(CN(Cc2ccc(Cl)c(Cl)c2)C2CC2)o1,50.59%
14,Cc1noc(C(C)C)c1C(=O)N1CCC(n2cccn2)CC1,22.57%
15,Cc1noc(C)c1C(=O)N1C[C@@H]2CC[C@H]1CN(c1cnccn1)C2,20.32%
16,Cn1cnc2cc(C(=O)N3CCN(CCO)[C@@H]4CS(=O)(=O)C[C@@H]43)ccc21,55.36%
17,CCc1c(C(=O)N2CCN(C)[C@@H]3CS(=O)(=O)C[C@@H]32)[nH]c2ccccc12,65.3%
18,COc1cc(CCC(=O)NC(C)C)ccc1OCC(F)(F)F,-56.02%
19,CCN(C(=O)CS(=O)(=O)c1cc(OC)c(OC)cc1C)C1CC1,35.41%
20,COC(=O)C1CCCN1CC(=O)NCc1ccc(OCC(N)=O)cc1 (centres undefined),-6.33%
21,CN(Cc1nccn1CC(F)(F)F)C(=O)c1ccc(F)c(F)c1,32.57%
22,CCOc1ccc(C(=O)Nc2c(C)nc3ccc(Cl)cn3c2=O)cc1,27%

row,SMILES,INHIBITION
1,COCCC(=O)N1CC[C@H]2O[C@@H](C)C[C@H]2C1,26.31%
2,Cc1nccc(-c2ccccc2)c1C(=O)N1CC[C@](C)(O)C(C)(C)C1,48.93%
3,O=C(CN1C=Nc2ccccc2S1(=O)=O)NCc1ccccc1F,68.24%
4,CCS(=O)(=O)N1C[C@H]2CC[C@](O)(c3ccc(C)cc3)[C@H]2C1,38.23%
5,Cc1ccccc1C(C(=O)N(C)Cc1cnn(C)c1)N(C)C (centres undefined),-15.75%
6,Cc1ccc(CN2CCOCC2)cc1NC(=O)c1ccsc1,34.25%
7,Cc1nc2[nH]cnc(NCCN3CCCC3)c-2n1,-20.68%
8,O=C1COC2(CCN(Cc3cccs3)CC2)CN1c1ccsc1,55.7%
9,CC(C)C(=O)N(C)Cc1nnc2n1CCCCC2,21.82%
10,CS(=O)(=O)CC1CCCN(C(=O)Cn2cccc(C(F)(F)F)c2=O)C1 (centres undefined),33.96%
11,CC[C@@H]1N(Cc2nccs2)CCC[C@]12CCC(=O)N2C,45.22%
12,CCCc1cc(CNC2CCN(c3cc(C(C)C)nc(C)n3)CC2)on1,-8.34%
13,O=C(NCCn1cc(Cl)cn1)C1CCN(C(=O)C2CC2)CC1,23.64%
14,CCNC(=O)NC(=O)CN1CCOC(c2cccc(Br)c2)C1 (centres undefined),16.72%
15,COCCN1CCN(C(=O)C(c2cccc(F)c2)N(C)C)CC1 (centres undefined),48.21%
16,O=C(c1ccc[nH]1)N1CCc2ccc(S(=O)(=O)N3CCOCC3)cc2C1,-19.95%
17,CN(C)c1cc2c(nn1)CCN(C(=O)c1cc3c(s1)CCCC3)C2,28.39%
18,CN(C(=O)c1cccnc1)C1CCCN(CCc2ccccc2)C1 (centres undefined),52.08%
19,OCCN(Cc1ccccc1)Cc1nc(-c2ccc3c(c2)OCO3)no1,-48.83%
20,CNC(=O)NC(=O)CCN1CCN(c2nccs2)CC1,27.2%
21,COCCN(C(=O)c1nc(-c2ccco2)sc1C)C1CC1,-7.16%
22,CN1CC(C(=O)NCc2cccnc2OCC(F)(F)F)CC1=O (centres undefined),9.21%

row,SMILES,INHIBITION
1,CNS(=O)(=O)c1ccc(C(=O)NCCNc2ncccn2)cc1,-75.02%
2,CCCOc1ccc(CNC2CCCc3c2cnn3CC)cc1OC (centres undefined),33.01%
3,Cn1nc(C2CCCN(Cc3ccc(F)c(F)c3)C2)c2nccnc21 (centres undefined),38.65%
4,CN(CCO)CC1COCCN1C(=O)CCC1CCCC1 (centres undefined),69.06%
5,Cc1cc(C2CCCN2C(=O)Cn2c(C)cc(=O)c3ccccc32)on1 (centres undefined),64.83%
6,CCn1cnnc1Cn1cccc(C(F)(F)F)c1=O,62.01%
7,COc1ccnc(N2CCC(OCCN3CCCCC3)C2)n1 (centres undefined),-53.64%
8,CCCn1nc(C)c(CNC(=O)c2snnc2C)c1C,32.26%
9,Cc1ccc(N2C[C@H]3OCC[C@H]3[C@H](C(=O)NCC3CC3)C2)nn1,-11.4%
10,Cc1nn(C)c(N2CCOCC2)c1CNCc1ccnn1C,8.06%
11,CS(=O)(=O)CCN(Cc1cccc(O)c1)C1CCC(O)CC1 (centres undefined),50.4%
12,O=C(NCc1ccccn1)[C@@H]1CC[C@@H]2[C@@H](CCN2c2ncc(F)cn2)O1,21.77%
13,Cc1cc(C)cc(OCC(=O)NC2CCN(S(C)(=O)=O)CC2)c1,-50.23%
14,CNC(=O)c1ccc(NC(=O)NC(C)c2cc(C)oc2C)c(C)c1 (centres undefined),41.05%
15,CCn1nc(C)cc1C(=O)N1C[C@@H]2C[C@@H](c3nnc(C)[nH]3)O[C@@H]2C1,24.23%
16,CCC(=O)NC(C)c1ccccc1C (centres undefined),-6.19%
17,CCc1nc(CN2CCOC(Cn3nc(C)cc3C)C2)no1 (centres undefined),-7.73%
18,COc1ccc(CNC(=O)N(Cc2ccc(F)cc2F)C2CC2)cn1,-67.07%
19,CC(C)NC(=O)[C@@H]1C[C@H](N)CN1C(=O)c1cc2c([nH]c1=O)CCCC2,-34.26%
20,CN(C)c1ccc(CN2C[C@@H]3CC[C@H]2CN(C2CCOCC2)C3)cn1,25.52%
21,CC(C)c1noc(OCC(=O)N2CCCCC2C)n1 (centres undefined),17.48%
22,Cn1c(CN2CCC(OCc3cccnc3)CC2)cc2ccccc21,29.36%

row,SMILES,INHIBITION
1,Cc1ncoc1C(=O)N1CCc2[nH]nc(-c3ccc4c(c3)OCO4)c2C1,-4.53%
2,CN(Cc1nnc(C2CC2)o1)C1CCCN(c2cccnn2)C1 (centres undefined),-15.05%
3,Cc1noc(-c2ccnc(Oc3cccc(CN4CCCC4)c3F)c2)n1,43.15%
4,CCc1ncc(C(=O)N2CCCC2Cn2cccn2)s1 (centres undefined),17.31%
5,Cc1ccccc1C(=O)NC1CCN(c2cnn(C)c2)C1=O (centres undefined),52.08%
6,COc1ncccc1CNC(=O)c1cc(C)on1,-18.38%
7,NC(=O)CN1CCCN(C(=O)Cc2ccc(Br)cc2)CC1,11.24%
8,CC(C)(C)c1n[nH]c(C2CN(C(=O)c3ccsc3)CCO2)n1 (centres undefined),31.19%
9,COCc1ncc(-c2nccn2CCN(C)C)cn1,-24.39%
10,Cc1cccc(Nc2cccc(C3CCCN(Cc4ncc[nH]4)C3)n2)n1 (centres undefined),7.02%
11,CCc1nc(CN2CCCN(C(=O)C3CCC3)CC2)cs1,23.86%
12,Cn1c2c(ccc1=O)CC(NC(=O)Cc1ccsc1)CC2 (centres undefined),76.24%
13,CC(C)c1nc(CN(C)C2CCN(CCn3cc(C#N)cn3)C2)no1 (centres undefined),60.09%
14,CC(=O)N1N=C(c2ccco2)OC1C(=O)NCCc1ccc(O)cc1 (centres undefined),20.42%
15,CC(NC(=O)N1CCSC(C)(C)C1)c1noc(-c2ccccc2)n1 (centres undefined),29.13%
16,O=C(CCc1n[nH]c2c1CCCC2)N1C[C@H]2CC[C@@H](C1)N(CC1CC1)C2,35.94%
17,Cc1nc(C)n(CC2CCCCN2CC(=O)Nc2cccnc2)n1 (centres undefined),-12.75%
18,Cc1noc(C)c1CNC(=O)C(C)Oc1ccccc1F (centres undefined),-23.17%
19,O=S(=O)(NCCCn1cncn1)c1ccc2c(c1)OCCCO2,-56.09%
20,CN(C)c1ncccc1CNC(=O)NCC(c1cccs1)N(C)C (centres undefined),31.55%
21,O=C(CNC(=O)c1ccccc1F)NCc1ccccn1,-20.05%
